# Values joined by “and” are separate entries in the source; they are usually repeats but may differ in a detail not shown here. Equal values may be shown once. Where a structure was tested more than once in an assay, its records may differ in their call. Active and inactive are the calls of the source. How the source made its calls: active means hit-call score of the fitted dose curve at least 0.9, where 1 is the maximum; inactive means score below 0.9.
# Experiment: ATG_PXRE_CIS: Attagene CIS-FACTORIAL HepG2 Assay for human Pregnane X Receptor Element (PXRE) (AID 2282957)
# Settings: HepG2 Attagene CIS-FACTORIAL PXRE reporter, mRNA; actives raise or lower the signal
# Protocol: ATG_CIS is a cell-based, multiplexed-readout assay that uses HepG2, a human liver cell line, with measurements taken at 24 hours after chemical dosing in a 24-well plate.ATG_PXRE_CIS is one of 52 assay component(s) measured or calculated from the ATG_CIS assay. It is designed to make measurements of mRNA induction, a form of inducible reporter, as detected with fluorescence intensity signals by Reverse transcription polymerase chain reaction (RT-PCR) and Capillary electrophoresis technology.Data from the assay component ATG_PXRE_CIS was analyzed into 1 assay endpoint. This assay endpoint, ATG_PXRE_CIS, was analyzed with bidirectional fitting relative to DMSO as the negative control and baseline of activity. Using a type of inducible reporter, measures of mRNA for gain or loss-of-signal activity can be used to understand the reporter gene at the transcription factor-level as they relate to the gene NR1I2. Furthermore, this assay endpoint can be referred to as a primary readout, because this assay has produced multiple assay endpoints where this one serves a reporter gene function. To generalize the intended target to other relatable targets, this assay endpoint is annotated to the nuclear receptor intended target family, where the subfamily is non-steroidal.
# Human liver HepG2 cells are transiently transfected with multiple reporter transcription units (MRTUs) in 6-well plates using FuGene 6 reagent (Roche; 3 ml FuGene/1 mg DNA). The MRTU constructs are regulated by a cis-regulating element (promoter). […] A major difference between the CIS and TRANS system is that in CIS activities of endogenous TFs are measured, whereas the TRANS assay evaluates changes in activities of exogenous, chimeric NR-Gal4 proteins. […] At the end of 24 hour incubation, total RNA was isolated using TriZol reagent (Invitrogen). The isolated RNA is then reverse-transcribed using oligo(dT) primer and Mo-MLV reverse transcriptase (Invitrogen) with DNAse I (Ambion) treatment for 30 min. The one-tenth of the produced cDNA was amplified by PCR using Taq DNA polymerase (Invitrogen) and two reporter sequence-specific primers. The PCR products were fluorescently labeled by primer extension with 6-arboxyfluorescein (6-FAM) 5'-labeled reporter sequence-specific primer (2 min at 95 C, 20 s at 68 C and 10 min at 72 C) and these products were digested with 5U of HpaI (New England Biolabs) for 2h at 37 C. The fragments were purified using Qiaquick PCR columns (Qiagen), analyzed on an ABI 3130xL genetic analyzer (Applied Biosystems) with peak positions identified by using a set of X-rhodamine (ROX)-labeled MapMarker1000 molecular weight standards (BioVentures). The raw capillary electrophoresis data was processed using Attagraph software (Attagene).
Compound,outcome,AC50
CCSC(=O)N(CC(C)C)CC(C)C,inactive,–
c1ccc2[nH]c(-c3cscn3)nc2c1,inactive,10 µM (active)
N#CSCSc1nc2ccccc2s1,inactive,3.49 µM (active)
COC(=O)c1ccccc1C(=O)O,inactive,–
CCCCOC(=O)[C@@H](C)Oc1ccc(Oc2ccc(C(F)(F)F)cn2)cc1,–,50 µM (active)
COC(=O)CSc1cc(N=c2sc(=O)n3n2CCCC3)c(F)cc1Cl,–,9.92 µM (active)
C#CCOC(=O)[C@@H](C)Oc1ccc(Oc2ncc(Cl)cc2F)cc1,–,19.1 µM (active)
CN(C)C(=O)Nc1ccc(Cl)c(Cl)c1,–,11.4 µM (active) and 25.4 µM (active)
COC(=O)c1ccccc1S(=O)(=O)NC(=O)Nc1nc(OC(F)F)cc(OC(F)F)n1,–,33.2 µM (active)
S=C([S-])NCCNC(=S)[S-].[Mn+2],inactive,–
C[C@]12CC[C@@H]3c4ccc(O)cc4C[C@@H](CCCCCCCCCS(=O)CCCC(F)(F)C(F)(F)F)[C@H]3[C@@H]1CC[C@@H]2O (stereo not given in full),–,363 nM (active) [middle of 4 runs]
CCCCOC(=O)C(C)Oc1ccc(Oc2ccc(C(F)(F)F)cn2)cc1 (stereo not given),–,56.4 µM (active)
CCCN(CCC)C(=O)SCC,inactive,–
CCOC(=O)c1ccc(O)cc1,inactive,–
COC(=O)c1ccc(I)cc1S(=O)(=O)NC(=O)Nc1nc(C)nc(OC)n1,–,50 µM (active)
CCOC(=O)COc1cc(-n2ncc(C(F)(F)F)c(C)c2=O)c(F)cc1Cl,–,28.5 µM (active)
CC1(C)C(C=C(Cl)Cl)C1C(=O)OCc1cccc(Oc2ccccc2)c1 (stereo not given),–,7.62 µM (active)
COc1c(Cl)ccc(Cl)c1C(=O)O,inactive,–

Compound,outcome,AC50
OB(O)O,–,81.3 µM (active)
COC(=O)c1ccc(CNS(C)(=O)=O)cc1S(=O)(=O)NC(=O)Nc1nc(OC)cc(OC)n1,inactive,–
Oc1ccc(C(c2ccc(O)cc2)C(Cl)(Cl)Cl)cc1,–,0.498 µM (active)
CSC(=O)c1cccc2nnsc12,–,49.4 µM (active)
O=C(O)C1(C(=O)Nc2ccc(Cl)cc2Cl)CC1,–,69.7 µM (active)
CCCCOCCOCCOCc1cc2c(cc1CCC)OCO2,–,2.21 µM (active)
CCCCC(CC)CN1C(=O)C2C3C=CC(C3)C2C1=O (stereo not given),–,3.79 µM (active)
CC(=O)S[C@@H]1CC2=CC(=O)CC[C@]2(C)[C@H]2CC[C@@]3(C)[C@@H](CC[C@@]34CCC(=O)O4)[C@H]12,inactive,7.65 µM (active) [middle of 4 runs]
CCOC(=O)C(C)Oc1ccc(Oc2cnc3cc(Cl)ccc3n2)cc1 (stereo not given),–,35.1 µM (active)
S=C(S)NCCNC(=S)S.[Mn+2].[S-]C([S-])=NCCN=C([S-])[S-].[Zn+2],inactive,13.2 µM (active) and 13 µM (active) and 12.9 µM (active)
CCOC(=O)C(C)Oc1ccc(Oc2nc3ccc(Cl)cc3o2)cc1 (stereo not given),inactive,–
C#C[C@]1(O)CC[C@H]2[C@@H]3CCC4=CC(=O)CC[C@@H]4[C@H]3CC[C@@]21CC,–,5.07 µM (active) [middle of 5 runs]
CC(C)(C)[C@@H](O)[C@@H](Cc1ccc(Cl)cc1)n1cncn1,–,13.5 µM (active)
CCN(CC)C(=O)c1cccc(C)c1,inactive,40.2 µM (active)
C=CCOC(Cn1ccnc1)c1ccc(Cl)cc1Cl (stereo not given),–,4.84 µM (active)
CCOC(=O)[C@H](C)Oc1ccc(Oc2nc3ccc(Cl)cc3o2)cc1,inactive,–
CCCCC(CC)COC(=O)c1ccccc1C(=O)O (stereo not given),–,24.6 µM (active)

# From PubChem BioAssay (EPA / NIEHS)
